EPAC2 antag: antagonists of human EPAC2 | EPAC2 GEF exchange of Rap1B-BODIPY-GDP, fluorescence | AID 720708 | hit rate 0.18% among 360,000 | Potency, µM (doses to about 114 µM), inactives show at the highest dose activity, negative = inhibition, actives largely listed as inhibitors; note: % is set by controls: 0 for no effect and ±100 for the full control effect; nearly all actives have a fitted effect of over 45% in size
Target sequence (Q8WZA2 whole entry, looked up): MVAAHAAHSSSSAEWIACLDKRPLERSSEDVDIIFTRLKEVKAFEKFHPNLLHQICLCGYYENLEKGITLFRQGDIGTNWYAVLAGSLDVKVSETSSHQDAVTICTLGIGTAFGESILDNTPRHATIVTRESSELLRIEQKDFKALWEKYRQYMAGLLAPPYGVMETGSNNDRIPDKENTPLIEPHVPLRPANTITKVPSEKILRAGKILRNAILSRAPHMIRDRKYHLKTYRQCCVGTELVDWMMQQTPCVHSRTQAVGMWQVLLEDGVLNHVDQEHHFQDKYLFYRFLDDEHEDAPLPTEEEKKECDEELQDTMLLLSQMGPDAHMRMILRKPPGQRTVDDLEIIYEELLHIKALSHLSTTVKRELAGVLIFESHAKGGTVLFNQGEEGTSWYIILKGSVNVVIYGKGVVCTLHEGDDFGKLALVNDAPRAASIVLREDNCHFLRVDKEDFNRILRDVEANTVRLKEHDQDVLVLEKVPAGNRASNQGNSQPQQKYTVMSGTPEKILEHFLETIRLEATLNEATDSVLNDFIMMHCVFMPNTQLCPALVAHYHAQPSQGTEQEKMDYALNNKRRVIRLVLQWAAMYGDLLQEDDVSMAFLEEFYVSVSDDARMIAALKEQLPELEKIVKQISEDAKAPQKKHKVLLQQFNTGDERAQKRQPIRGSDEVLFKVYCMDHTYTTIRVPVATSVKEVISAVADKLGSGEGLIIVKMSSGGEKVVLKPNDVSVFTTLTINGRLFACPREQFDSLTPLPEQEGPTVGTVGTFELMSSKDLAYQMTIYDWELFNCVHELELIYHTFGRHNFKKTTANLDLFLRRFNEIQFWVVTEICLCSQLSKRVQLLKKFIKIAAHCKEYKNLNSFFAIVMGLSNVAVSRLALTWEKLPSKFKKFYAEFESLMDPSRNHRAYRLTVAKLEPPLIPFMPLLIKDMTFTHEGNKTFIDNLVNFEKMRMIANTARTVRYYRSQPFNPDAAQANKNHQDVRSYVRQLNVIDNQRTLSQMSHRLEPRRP
EPAC1 antagonist: EPAC1 (human) antagonism. EPAC1 GEF assay, Rap1b-BODIPY-GDP exchange fluorescence. Potency, µM (doses to about 115 µM), for the others: at the top dose activity change, negative = inhibition, hits mostly inhibitors. hit rate 0.14% among 360,000. AID 720709;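 note: plate controls were vehicle for no effect and positive control for full effect; nearly all actives have a fitted effect of over 50% in size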
BRCA1 expr act: increases BRCA1 expression | Potency, µM (series often up to 46.1 µM), for the others: top-dose activation, hits mostly activators | MCF7-BRCA1-FFLuc reporter, luminescence, 48 h; response scale: scaled: vehicle 0%, 10 µM genistein 100% | AID 624202 | hit rate 1.1% among 380,000; note: nearly all actives have a fitted effect of over 80% in size
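MCF7-BRCA1-FFLuc, 2000 cells/well; 2 h attach, 37 °C/5% CO2; compound 48 h; luciferase substrate 15 min; luminescence end-point. Norm. to genistein 10 microM max activation and DMSO; concentration-response curves fitted.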
EPAC1 ag: activates human EPAC1 exchange factor | O95398 | EPAC1 agonist qHTS, biochemical assay; response scale: 100% = response to 6.5 mM cAMP | hit rate 0.073% among 360,000 | Potency, µM (doses to about 154 µM), without a hit: top-dose activation, actives largely listed as activators; note: nearly all actives have a fitted effect of over 60% in size
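Compounds were pinned as a concentration titration into mixtures of EPAC1 (100 nM), BODIPY-GDP-loaded Rap1B (250 nM) and GDP (50 uM). After 5 min at room temperature, fluorescence was followed for 30 min; activity was scaled to 6.5 mM cAMP.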
RGS4 inh: inhibitors of human regulator of G protein signaling 4 | P49798 | Transcreener GDP fluorescence polarization, RGS4-accelerated GTP hydrolysis | Potency, µM (highest dose often 114 µM), inactives show at the highest dose activity change, negative = inhibition, most hits filed as inhibitors | hit rate 0.039% among 390,000 | AID 504845; note: % is set by controls: 0 for no effect and ±100 for the full control effect; nearly all actives have a fitted effect of over 75% in size
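MLSMR compounds (23 nl, pin-transferred) preincubated 10 min at room temperature with a 500nM (2x) first reagent, then RGS4 at 900nM (2x) plus Transcreener GDP mix added; fluorescence polarization (620/688 nm) read before and after 90 min at 30 °C.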
EPAC2 ag: activates human EPAC2 exchange factor; Q8WZA2; EPAC2 activation, biochemical qHTS; response scale: 100% = 6.5 mM cAMP response; Potency, µM (top dose mostly 154 µM), for the others: at the top dose activation, hits mostly activators; hit rate 0.079% among 360,000; AID 720711; note: nearly all actives have a fitted effect of over 50% in size
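Each well held 100 nM EPAC2, 250 nM RAP1B-BODIPY-GDP and 50 uM GDP. Fluorescence, read at 5-min intervals to 30 min, was referenced to a 6.5 mM cAMP positive control.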
An asterisk follows results filed as active; ? = inconclusive; · = no result given; [ ] = another dose, or the depositor's remark. Compounds with a hit are over-represented: about 1.3% of the library has one in this group of screens. Calls come from the whole dose curve; as a rule, active = well fitted curve in the direction sought with a large enough effect; inconclusive = small, poorly fitted or top-dose-only effect, or another doubt; inactive = no such curve, though single readings can be large; an effect the other way counts as inactive or inconclusive. Potency is the fitted concentration of half-maximal effect.

SMILES	EPAC2 antag	EPAC1 antagonist	BRCA1 expr act	EPAC1 ag	RGS4 inh	EPAC2 ag
COc1cc(OC)cc(C(=O)Nc2ccc([N+](=O)[O-])cn2)c1	2.6%	-6.8%	40.0%	-3.1%	?	8.8%
Cc1nn(C)c(C(=O)NC(=S)Nc2ccccc2O)c1Cl	6.1%	-8.9%	-44.4%	4.4%	-27.0%	10.7%
O=C(Nc1nc2nccc(-c3ccccc3)n2n1)c1ccc(F)cc1	-2.4%	4.0%	4.1%	4.0%	-12.2%	6.4%
COCCNc1ncnc2c1c(-c1ccccc1)cn2-c1cccc(Cl)c1	·	·	·	·	14.0%	·
COc1cccc(OCCN2CCN(c3ncnc4c3cnn4-c3ccccc3)CC2)c1	-5.8%	-15.4%	-72.5%	19.0%	35.6%	20.5%
CC(C)CC(C(=O)NC(=O)NCc1ccccc1)N1C(=O)c2ccccc2C1=O (configuration not stated)	-2.1%	-28.2%	-14.8%	13.9%	8.3%	0.1%
CCc1ccc(NC(=O)c2cc(-c3ccc(OC)cc3)on2)cc1	2.4%	-3.7%	5.0%	3.7%	-3.9%	4.0%
CC1CCCCC1NC(=O)COC(=O)c1c2c(nc3ccccc13)/C(=C/c1ccco1)CC2 (configuration not stated)	15.8%	44.7µM*	24.3%	-36.3%	?	-3.2%
CCOC(=O)N/N=C\c1ccc(OC/C=C/c2ccccc2)cc1	5.5%	7.8%	8.91µM*	12.8%	7.3%	1.6%
O=C(c1cc2cc(Br)ccc2o1)N1CCCCC1	?	-4.5%	4.47µM*	-0.3%	-4.0%	10.6%
N#C/C(=C/c1ccc(Oc2ccc([N+](=O)[O-])cn2)cc1)C(=O)N1CCOCC1	4.5%	20.9%	-22.9%	7.1%	4.7%	9.5%
CN(C)c1ccc(/C=C/c2ccncc2)cc1	-5.3%	-22.9%	7.94µM*	-1.6%	-2.9%	16.8%
CC1CCc2sc(C(=O)NC(C)C3CCCO3)cc2C1 (configuration not stated)	1.0%	-4.7%	?	-8.0%	11.7%	-3.4%
Cc1cc(C(=O)Nc2ccc([N+](=O)[O-])cn2)cs1	-5.1%	-16.0%	3.16µM*	1.8%	-5.1%	1.6%
O=C(NCCCCc1ccccc1)c1cccc(NC(=O)C2CC2)c1	-13.5%	-10.7%	15.5%	-7.4%	?	13.6%
COC(=O)c1ccc(/C(O)=C(\C#N)c2nc3ccccc3s2)cc1	-0.3%	-21.9%	5.01µM*	7.4%	5.9%	-0.9%
COc1ccc(C(=O)N(C)CC2CCN(CCc3cccc(C(F)(F)F)c3)CC2)cc1C	-10.6%	9.0%	-13.9%	-12.0%	-1.8%	-9.3%
O=C(CCOc1ccccc1)Nc1ccc(Br)cc1	4.5%	-5.6%	7.94µM*	-7.3%	-14.1%	-8.3%
COc1ccc(/C=C(/C(=O)c2ccc(Cl)cc2Cl)n2cncn2)cc1	-9.7%	-10.3%	-29.4%	19.3%	?	17.3%
Nc1ccc(NC(=O)NC2CCCCC2)cc1[N+](=O)[O-]	1.8%	-3.0%	3.98µM*	-8.1%	-24.4%	-2.3%
CC1CCc2sc(C(=O)NCc3ccccn3)cc2C1 (configuration not stated)	13.6%	-6.1%	11.2µM*	-1.9%	-3.4%	7.2%
CCCCN(Cc1ccccc1)c1ncnc2nc[nH]c12	?	-9.6%	12.6µM*	-21.7%	-26.3%	-3.5%
O=C(c1ccc2nc(Cc3ccccc3F)oc2c1)N1CCCC1	1.4%	5.2%	5.62µM*	9.7%	18.7%	3.5%
CCC1CCCCN1S(=O)(=O)c1ccc(NC(=O)C2CC(=O)N(C(C)(C)C)C2)cc1 (configuration not stated)	1.7%	?	11.2µM*	3.9%	-4.7%	-1.8%
O=C(COC(=O)/C=C/c1ccc(Cl)c(Cl)c1)NC1CC1	1.1%	8.1%	-2.2%	-3.3%	5.6%	-1.1%
SMILES	EPAC2 antag	EPAC1 antagonist	BRCA1 expr act	EPAC1 ag	RGS4 inh	EPAC2 ag
COc1ccc(Oc2nc(-c3ccccn3)ncc2OC)cc1	-13.4%	-26.5%	14.3%	-6.5%	31.2%	3.2%
O=C(NCCCn1ccnc1)c1ccc(Cl)cc1	-2.7%	-1.9%	-5.7%	3.5%	9.7%	2.7%
COc1ccc2c(c1OC)C(=O)N1c3ccccc3COC21 (configuration not stated)	-1.2%	-25.8%	?	14.8%	12.6%	-3.8%
O=C(COC(=O)/C=C/c1ccccc1)Nc1ccc(Cl)cn1	9.6%	15.2%	-4.6%	-2.3%	-25.3%	4.4%
Clc1cc(Cl)cc(Nc2ncnc(-n3cccc3)n2)c1	-19.5%	-21.4%	-34.9%	7.1%	21.0%	-1.4%
CC12CCC(C(=O)Nc3nc4ccc(Br)cc4s3)(OC1=O)C2(C)C (configuration not stated)	-12.6%	1.9%	8.91µM*	16.6%	22.7%	7.2%
COc1cccc(CNc2ccc(S(N)(=O)=O)cc2)c1OCc1ccccc1F	-7.5%	-20.7%	-22.0%	8.8%	2.3%	12.0%
Nc1c(C(=O)N2CCCC2)sc2nc(-c3ccccc3)ccc12	-0.3%	6.9%	5.62µM*	-6.4%	-29.7%	-0.1%
O=C1CC(c2ccccc2)c2ccccc21 (configuration not stated)	-24.2%	-3.1%	-3.6%	0.1%	4.1%	1.9%
Cc1cc(C)nc(NC(=O)c2cccc(Br)c2)n1	2.5%	-8.7%	29.1%	0.7%	12.9%	2.9%
COc1ccc2cc3c(N)c(C(=O)N4CCCC4)sc3nc2c1	-6.0%	3.5%	?	3.4%	-40.5%	-11.4%
CSCCNC(=O)c1ccc(C(C)(C)C)cc1	1.1%	0.0%	7.08µM*	0.0%	9.4%	-4.5%
COc1ccc(-c2ccc(C(=O)Nc3cccc(N(C)C)c3)c3occc23)c(C)c1	?	-20.4%	2.51µM*	6.2%	·	8.6%
Cc1ccc(N/C=C/c2onc(C)c2[N+](=O)[O-])cc1	1.8%	3.3%	6.31µM*	-1.8%	-3.3%	-0.9%
O=C(NC1CCCC1)c1cc(-c2ccccc2Cl)on1	-1.3%	5.4%	?	-3.6%	-14.5%	2.1%
COc1ccc(CCNC(=O)c2nn(C)cc2Cl)cc1	18.7%	3.7%	7.94µM*	-4.5%	-2.9%	4.1%
O=C(Nc1ccc2c(c1)OCO2)c1c(F)cccc1F	-3.1%	-1.0%	4.47µM*	6.5%	9.4%	10.5%
CC(=O)c1sc(NC(=O)c2c(F)cccc2F)nc1-c1ccccc1	-0.3%	-17.7%	23.1%	-6.4%	-1.9%	8.3%
CC(=O)c1cnc2c(-c3cccc(Br)c3)cnn2c1C	7.3%	2.3%	8.91µM*	-5.1%	8.0%	-7.0%
c1ccc(Sc2ncnc3c2oc2ccccc23)nc1	6.1%	6.3%	11.2µM*	-3.5%	1.3%	1.3%
